From PubChem BioAssay AID1159580 (chemical genetic matrix, 2015)
Out of some 5,500 compounds screened, about 2,000 (36%) were called active. Roughly 18% stayed inconclusive and do not appear here. Cut-off read from the data, not from the text of the source: active = normalized growth mostly below about 0.91 (no sharp cut-off); inconclusive = no clear call, values can overlap the other calls; inactive = mostly above about 0.92. The list shows a part of the results.

Experiment: chemical genetic growth profiling, strain panel (AID 1159580);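 note: tested at 20 µM; growth read once vehicle control cultures reached saturation at 30 °C; 1 = growth at the plate median or of vehicle wells; lower values mean less growth of the strain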
Details: growth OD

Measured: normalized growth

CC(C(=O)O)c1ccc(N2Cc3ccccc3C2=O)cc1 (configuration not stated)
active: S. cerevisiae deletion strains, locus YNL322C, strain KRE1 (second series), stronger effect = lower value 0.818
inactive: S. cerevisiae deletion strains, locus YKL009W, strain mrt4, stronger effect = lower value 0.998 | S. cerevisiae deletion strains, locus YKL068W, stronger effect = lower value 1 | S. cerevisiae deletion strains, locus YKL085W, strain MDH1 (second series), stronger effect = lower value 0.99 | S. cerevisiae deletion strains, locus YKL085W, strain MDH1, stronger effect = lower value 0.99 | S. cerevisiae deletion strains, locus YKL160W, strain elf1, stronger effect = lower value 0.986 | S. cerevisiae deletion strains, locus YKL190W, strain CNB1, stronger effect = lower value 1.01 | S. cerevisiae deletion strains, locus YKR001C, strain vps1, stronger effect = lower value 0.976 | S. cerevisiae deletion strains, locus YKR026C, strain gcn3, stronger effect = lower value 0.986 | S. cerevisiae deletion strains, locus YKR091W, strain srl3, stronger effect = lower value 0.983 | S. cerevisiae deletion strains, locus YLL001W, strain dnm1, stronger effect = lower value 0.96 | S. cerevisiae deletion strains, locus YLL026W, stronger effect = lower value 0.988 | S. cerevisiae deletion strains, locus YLL041C, strain sdh2, stronger effect = lower value 0.99 | S. cerevisiae deletion strains, locus YLR027C, strain aat2, stronger effect = lower value 0.985 | S. cerevisiae deletion strains, locus YLR039C, strain RIC1, stronger effect = lower value 0.994 | S. cerevisiae deletion strains, locus YLR058C, strain SHM2, stronger effect = lower value 1.01 | S. cerevisiae deletion strains, locus YLR102C, strain apc9, stronger effect = lower value 0.992 | S. cerevisiae deletion strains, locus YLR113W, strain HOG1, stronger effect = lower value 0.984 | S. cerevisiae deletion strains, locus YLR221C, strain rsa3, stronger effect = lower value 0.928 | S. cerevisiae deletion strains, locus YLR258W, strain gsy2, stronger effect = lower value 0.976 | S. cerevisiae deletion strains, locus YLR262C, strain YPT6 (second series), stronger effect = lower value 0.966 | S. cerevisiae deletion strains, locus YLR262C, strain YPT6, stronger effect = lower value 1.03 | S. cerevisiae deletion strains, locus YLR268W, strain sec22, stronger effect = lower value 0.997 | S. cerevisiae deletion strains, locus YLR320W, strain mms22, stronger effect = lower value 0.918 | S. cerevisiae deletion strains, locus YLR330W, strain CHS5, stronger effect = lower value 1.01 | S. cerevisiae deletion strains, locus YLR342W, strain FKS1 (second series), stronger effect = lower value 1.01 | S. cerevisiae deletion strains, locus YLR342W, strain FKS1, stronger effect = lower value 0.981 | S. cerevisiae deletion strains, locus YLR357W, strain rsc2, stronger effect = lower value 0.957 | S. cerevisiae deletion strains, locus YLR370C, strain arc18, stronger effect = lower value 0.974 | S. cerevisiae deletion strains, locus YLR371W, strain rom2, stronger effect = lower value 0.995 | S. cerevisiae deletion strains, locus YLR384C, strain iki3, stronger effect = lower value 0.984 | S. cerevisiae deletion strains, locus YLR418C, strain cdc73, stronger effect = lower value 0.951 | S. cerevisiae deletion strains, locus YML016C, strain PPZ1, stronger effect = lower value 1.02 | S. cerevisiae deletion strains, locus YML032C, strain rad52, stronger effect = lower value 0.975 | S. cerevisiae deletion strains, locus YML120C, strain ndi1, stronger effect = lower value 0.934 | S. cerevisiae deletion strains, locus YML124C, strain tub3, stronger effect = lower value 0.993 | S. cerevisiae deletion strains, locus YMR058W, strain fet3, stronger effect = lower value 0.984 | S. cerevisiae deletion strains, locus YMR078C, strain ctf18, stronger effect = lower value 0.995 | S. cerevisiae deletion strains, locus YMR125W, strain sto1, stronger effect = lower value 0.973 | S. cerevisiae deletion strains, locus YMR129W, stronger effect = lower value 0.986 | S. cerevisiae deletion strains, locus YMR205C, strain PFK2, stronger effect = lower value 0.98 | S. cerevisiae deletion strains, locus YMR223W, strain ubp8, stronger effect = lower value 0.98 | S. cerevisiae deletion strains, locus YMR231W, strain pep5, stronger effect = lower value 0.988 | S. cerevisiae deletion strains, locus YMR307W, strain GAS1, stronger effect = lower value 1.07 | S. cerevisiae deletion strains, locus YNL067W, strain RPL9B, stronger effect = lower value 1.01 | S. cerevisiae deletion strains, locus YNL071W, strain lat1, stronger effect = lower value 0.999 | S. cerevisiae deletion strains, locus YNL153C, strain GIM3, stronger effect = lower value 1.01 | S. cerevisiae deletion strains, locus YNL183C, strain NPR1, stronger effect = lower value 0.941 | S. cerevisiae deletion strains, locus YNL209W, strain ssb2, stronger effect = lower value 0.973 | S. cerevisiae deletion strains, locus YNL233W, strain BNI4, stronger effect = lower value 1.01 | S. cerevisiae deletion strains, locus YNL248C, strain rpa49, stronger effect = lower value 0.968 | S. cerevisiae deletion strains, locus YNL250W, strain rad50, stronger effect = lower value 1.01 | S. cerevisiae deletion strains, locus YNL271C, strain bni1, stronger effect = lower value 0.984 | S. cerevisiae deletion strains, locus YNL298W, strain CLA4, stronger effect = lower value 0.981 | S. cerevisiae deletion strains, locus YNL307C, strain MCK1, stronger effect = lower value 0.986 | S. cerevisiae deletion strains, locus YNL322C, strain KRE1, stronger effect = lower value 1.01 | S. cerevisiae deletion strains, locus YNR049C, strain mso1, stronger effect = lower value 0.987 | S. cerevisiae deletion strains, locus YNR052C, strain pop2, stronger effect = lower value 0.989 | S. cerevisiae deletion strains, locus YOL006C, strain TOP1, stronger effect = lower value 0.975 | S. cerevisiae deletion strains, locus YOL012C, strain htz1 1.17 | S. cerevisiae deletion strains, locus YOL147C, strain pex11, stronger effect = lower value 0.991 | S. cerevisiae deletion strains, locus YOR001W, strain rrp6, stronger effect = lower value 0.981 | S. cerevisiae deletion strains, locus YOR061W, strain CKA2, stronger effect = lower value 1.02 | S. cerevisiae deletion strains, locus YOR069W, strain VPS5, stronger effect = lower value 1.01 | S. cerevisiae deletion strains, locus YOR070C, strain gyp1, stronger effect = lower value 0.982 | S. cerevisiae deletion strains, locus YOR080W, strain dia2, stronger effect = lower value 0.987 | S. cerevisiae deletion strains, locus YOR083W, strain WHI5, stronger effect = lower value 0.965 | S. cerevisiae deletion strains, locus YOR106W, strain vam3, stronger effect = lower value 0.957 | S. cerevisiae deletion strains, locus YOR136W, strain idh2, stronger effect = lower value 0.991 | S. cerevisiae deletion strains, locus YOR144C, strain elg1, stronger effect = lower value 0.995 | S. cerevisiae deletion strains, locus YOR184W, strain ser1, stronger effect = lower value 0.963 | S. cerevisiae deletion strains, locus YOR231W, strain MKK1, stronger effect = lower value 0.973 | S. cerevisiae deletion strains, locus YOR265W, strain rbl2, stronger effect = lower value 0.982 | S. cerevisiae deletion strains, locus YOR270C, strain vph1, stronger effect = lower value 1.03 | S. cerevisiae deletion strains, locus YOR290C, strain snf2, stronger effect = lower value 0.917 | S. cerevisiae deletion strains, locus YOR316C, strain cot1, stronger effect = lower value 0.998 | S. cerevisiae deletion strains, locus YPL051W, strain arl3, stronger effect = lower value 0.995 | S. cerevisiae deletion strains, locus YPL078C, strain atp4, stronger effect = lower value 0.984 | S. cerevisiae deletion strains, locus YPL106C, strain sse1, stronger effect = lower value 0.984 | S. cerevisiae deletion strains, locus YPL240C, strain hsp82, stronger effect = lower value 0.99 | S. cerevisiae deletion strains, locus YPL256C, strain CLN2, stronger effect = lower value 0.984 | S. cerevisiae deletion strains, locus YPR119W, strain clb2, stronger effect = lower value 0.993 | S. cerevisiae deletion strains, locus YPR141C, strain kar3, stronger effect = lower value 1.01 | S. cerevisiae deletion strains, locus YPR163C, strain tif3, stronger effect = lower value 0.996 | S. cerevisiae deletion strains, locus YPR167C, strain met16, stronger effect = lower value 0.982 | S. cerevisiae deletion strains, strain wtn01, stronger effect = lower value 0.987 | S. cerevisiae strains, strain wild type, stronger effect = lower value 1.01
